Laboratory results taken from PubChem BioAssay (NCATS).
Where “and” joins values, the source holds several entries; their conditions need not be identical. Equal entries are not always repeated. Records with an inconclusive call do not appear. Calls of active or inactive are those of the source. Unless noted, calls follow the shape of the dose curve; as a rule, active = well fitted curve in the direction sought with a large enough effect; inconclusive = small, poorly fitted or top-dose-only effect, or another doubt; inactive = no such curve, though single readings can be large; an effect the other way counts as inactive or inconclusive.

Tests used:
[1] = target: Arylsulfatase A (Homo sapiens) (UniProt P15289); experiment: qHTS screen for enhancers of Arylsulfatase A (ASA1): LOPAC Validation Assay (AID 720538); conditions: outcome: dose series up to 57.5 µM
Summary of the method: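 Cell-based enhancement test: residual ASA activity in SV40-transformed I179S patient fibroblasts is measured by pNCS turnover (0.5mM final, 14h, room temperature) following 48h compound incubation; higher fluorescence indicates activation.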

[2] = qHTS for compounds that reverse cellular toxicity of Amyloid beta (A-beta) peptide in yeast: LOPAC Validation Assay (AID 720559);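 also: plate controls were DMSO for no effect and equimolar ferric chloride plus clioquinol rescue for full effect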
Summary of the method: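 Here, A-beta-toxic yeast grow with test compounds at 30 C for 48 hr before optical density at 600 nm is recorded; data are normalized against DMSO and the FeCl3-clioquinol control.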

[3] = qHTS for Activators of Parkin Expression: LOPAC Validation Assay (FLuc Reporter) (AID 720573;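 also: 0% = DMSO and 100% = positive control compounds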)
Summary of the method: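 Readout is FLuc luminescence from neuronal reporter cells (Parkin promoter, FLuc plus NLuc) after 24 h compound exposure in dose response. Values normalized to neutral DMSO and positive-control compounds.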

[4] = target: T1, Hexokinase-4 (Homo sapiens) + Glucokinase regulatory protein (Homo sapiens) (UniProt P35557+Q14397); experiment: qHTS assay for inhibitors of recombinant human GCK-GKRP interaction: Diaphorase-coupled assay (AID 743205)
Summary of the method: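 Signal derives from resorufin generated by diaphorase, linked to GCK turnover of glucose (5 mM) and ATP (0.4 mM). Enzyme complex was added after a 20-minute compound preincubation and monitored for 30 minutes.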

[5] = target: T1, Hexokinase-4 (Homo sapiens) + Glucokinase regulatory protein (Homo sapiens); experiment: qHTS assay for inhibitors of recombinant human GCK-GKRP interaction: ADP-Glo assay (AID 743206);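 also: plate controls were DMSO plus enzyme for no effect and no enzyme for full effect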
Summary of the method: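 GST-GCK and FLAG-GKRP (15 nM each in the dispensed mix, with 2 uM S6P) react with 0.4 mM ATP and 5 mM glucose (final) in Hepes pH 7.6 for 60 min at room temperature. ADP is measured by ADP-Glo luminescence.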

[6] = qHTS for Activators of Parkin Expression: LOPAC Validation Assay (NLuc Reporter) (AID 720572;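 also: 0% = DMSO and 100% = positive control compound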)
Summary of the method: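 Parkin promoter-driven FLuc/NLuc neuronal reporter cells; 24 h plating, 7-pt dose response, 24 h at 37 C/5% CO2; FLuc then NanoLuc reagent, 10 min each, luminescence; DMSO/positive control normalized.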

[7] = qHTS assay for small molecule agonists of the antioxidant response element (ARE) signaling pathway measured by Nrf2-dependant transcriptional activity (AID 720636; active = well fitted curve in the direction sought with a large enough effect in the repeat runs; an effect the other way counts as inactive or inconclusive;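 also: HepG2 cells with an ARE-driven luciferase reporter; % of control where 0% means no effect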)
Summary of the method: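 Cells: ARE-luc HepG2 with Nrf2-responsive luciferase. Medium contained 1% dialyzed FBS. Compound exposure lasted 16 hr at 37 C and 5% CO2, followed by ONE-Glo luciferase detection.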

[8] = qHTS assay for small molecule agonists of the antioxidant response element (ARE) signaling pathway measured by Nrf2-dependant transcriptional activity - cell viability counter screen (AID 720653; active = well fitted curve in the direction sought with a large enough effect in the repeat runs; an effect the other way counts as inactive or inconclusive; also: % is scaled to controls: 0 for no effect and ±100 for the full control effect); conditions: ARE-bla HepG2 viability, CellTiter-Glo ATP luminescence, 16 h; hits give low values
Summary of the method: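 Cytotoxicity counter screen: intracellular ATP quantified by CellTiter-Glo luminescence in the same ARE-bla HepG2 plates, after 16 h compound exposure and a 2 h beta-lactamase substrate step.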

[9] = qHTS assay for small molecule antagonists of the retinoid-related orphan receptor gamma (ROR-gamma) signaling pathway - cell viability counter screen (AID 720652; active = well fitted curve in the direction sought with a large enough effect in the repeat runs; an effect the other way counts as inactive or inconclusive;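 also: series mostly up to about 92 µM; compound exposure lasted 16 hr before ATP read; % is scaled to controls: 0 for no effect and ±100 for the full control effect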)
Summary of the method: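 Luminescence from CellTiter-Glo after 30 min at room temperature reported cellular ATP as the cytotoxicity measure. Cells were the CHO reporter line with doxycycline-induced ROR-gamma expression, exposed to compound for 16 hr at 37 C.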

Chain of Arylsulfatase A (Homo sapiens) (P15289 whole entry, looked up): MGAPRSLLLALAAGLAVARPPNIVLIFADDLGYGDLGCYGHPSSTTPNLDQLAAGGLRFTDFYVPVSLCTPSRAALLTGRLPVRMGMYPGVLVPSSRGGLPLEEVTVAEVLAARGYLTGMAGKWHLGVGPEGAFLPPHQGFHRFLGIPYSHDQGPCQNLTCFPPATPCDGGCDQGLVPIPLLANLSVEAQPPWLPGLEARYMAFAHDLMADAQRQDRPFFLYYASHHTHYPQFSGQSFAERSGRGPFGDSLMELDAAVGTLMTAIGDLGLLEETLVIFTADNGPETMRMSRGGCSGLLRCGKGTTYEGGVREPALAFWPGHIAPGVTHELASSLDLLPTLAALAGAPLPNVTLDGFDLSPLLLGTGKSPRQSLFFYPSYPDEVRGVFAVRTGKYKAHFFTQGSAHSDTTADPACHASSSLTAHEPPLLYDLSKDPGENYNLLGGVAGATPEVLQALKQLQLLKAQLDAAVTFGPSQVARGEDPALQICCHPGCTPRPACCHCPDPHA
T1 sequence (P35557 whole entry, looked up): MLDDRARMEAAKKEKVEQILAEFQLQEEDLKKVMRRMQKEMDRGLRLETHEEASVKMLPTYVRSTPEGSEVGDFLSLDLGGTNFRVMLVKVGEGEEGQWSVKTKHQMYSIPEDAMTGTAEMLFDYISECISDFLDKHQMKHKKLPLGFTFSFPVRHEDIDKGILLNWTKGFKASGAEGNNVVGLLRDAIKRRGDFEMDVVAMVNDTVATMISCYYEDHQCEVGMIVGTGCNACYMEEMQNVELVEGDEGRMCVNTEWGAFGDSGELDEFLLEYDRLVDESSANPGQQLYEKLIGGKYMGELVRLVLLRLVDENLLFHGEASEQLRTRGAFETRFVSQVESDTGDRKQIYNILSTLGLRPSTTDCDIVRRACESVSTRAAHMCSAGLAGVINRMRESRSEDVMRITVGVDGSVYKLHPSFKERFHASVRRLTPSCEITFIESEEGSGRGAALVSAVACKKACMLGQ
T1 sequence (Q14397 whole entry, looked up): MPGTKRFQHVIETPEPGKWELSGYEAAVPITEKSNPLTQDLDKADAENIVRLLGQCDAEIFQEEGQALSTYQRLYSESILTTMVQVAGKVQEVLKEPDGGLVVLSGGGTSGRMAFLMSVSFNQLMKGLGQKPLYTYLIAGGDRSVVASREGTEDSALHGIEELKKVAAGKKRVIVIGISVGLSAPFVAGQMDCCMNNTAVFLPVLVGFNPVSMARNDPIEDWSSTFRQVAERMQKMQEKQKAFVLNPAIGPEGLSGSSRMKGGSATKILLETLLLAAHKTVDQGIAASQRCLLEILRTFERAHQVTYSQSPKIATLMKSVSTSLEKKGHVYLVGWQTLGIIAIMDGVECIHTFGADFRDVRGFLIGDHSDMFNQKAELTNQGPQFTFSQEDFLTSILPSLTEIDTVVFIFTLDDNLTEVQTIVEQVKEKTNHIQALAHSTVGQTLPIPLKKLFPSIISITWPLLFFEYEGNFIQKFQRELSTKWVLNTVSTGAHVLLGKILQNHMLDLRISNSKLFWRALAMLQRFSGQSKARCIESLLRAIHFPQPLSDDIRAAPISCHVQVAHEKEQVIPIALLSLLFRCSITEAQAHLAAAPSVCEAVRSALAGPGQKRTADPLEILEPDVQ

Cc1cnc(NC(=O)C2=C(O)c3ccccc3S(=O)(=O)N2C)s1
inactive: outcome [1] | outcome [2] | outcome [3] | outcome [4] | outcome [5]

O=c1n(CCCN2CCN(c3cccc(Cl)c3)CC2)nc2ccccn12
inactive: outcome [1] | outcome [2] | Potency [6] | outcome [3] | outcome [4] | outcome [5]

Oc1ccc(C2CNCCc3c2cc(O)c(O)c3Cl)cc1 (stereo not drawn)
inactive: outcome [4] | outcome [5]

CNC[C@H](O)c1cccc(O)c1
inactive: outcome [1] | outcome [2] | Potency [6] | outcome [3] | outcome [7] | max response [8] -6.42% | outcome [4] | outcome [5]

N=c1nc(N2CCCCC2)cc(N)n1O
inactive: outcome [1] | outcome [2] | Potency [6] | outcome [3] | outcome [4] | outcome [5]

Clc1cccc(Cl)c1NC1=NCCN1
inactive: outcome [2] | Potency [6] | outcome [3] | outcome [4] | outcome [5]

O=C(O)COCCN1CCN(C(c2ccccc2)c2ccc(Cl)cc2)CC1 (stereo not drawn)
inactive: outcome [2] | Potency [6] | outcome [3] | outcome [4] | outcome [5]

NC(N)=NC(=O)c1nc(Cl)c(N)nc1N
inactive: outcome [2] | Potency [6] | outcome [3] | outcome [7] | outcome [9] | max response [8] -15% | outcome [4] | outcome [5]

CC(C[N+](C)(C)C)OC(N)=O (stereo not drawn)
inactive: outcome [1] | outcome [2] | Potency [6] | outcome [3] | outcome [4] | outcome [5]

NCCCC(N)(C(=O)O)C(F)F (stereo not drawn)
inactive: outcome [1] | outcome [2] | Potency [6] | outcome [3] | outcome [4] | outcome [5]

NNCCc1ccccc1
inactive: outcome [1] | outcome [2] | Potency [6] | outcome [3] | outcome [4] | outcome [5]

Cc1ccc(N(CC2=NCCN2)c2cccc(O)c2)cc1
inactive: outcome [2] | Potency [6] | outcome [3] | outcome [4] | outcome [5]

Cc1cn[nH]c1
inactive: outcome [1] | outcome [2] | Potency [6] | outcome [3] | outcome [4] | outcome [5]

Cc1cccc(-c2[nH]c(C(C)(C)C)nc2-c2ccc3nccnc3c2)n1
inactive: outcome [1] | outcome [2] | Potency [6] | outcome [3] | outcome [4] | outcome [5]

Nc1ccc(S(=O)(=O)Nc2ccnn2-c2ccccc2)cc1
inactive: outcome [1] | outcome [2] | Potency [6] | outcome [3] | outcome [4] | outcome [5]

Cc1oncc1C(=O)Nc1ccc(C(F)(F)F)cc1
inactive: outcome [4] | outcome [5]

NCCc1ccc(O)c(O)c1
inactive: outcome [2] | Potency [6] | outcome [3] | outcome [4] | outcome [5]

Nc1nc2c(ncn2COCCO)c(=O)[nH]1
inactive: outcome [1] | outcome [2] | outcome [4] | outcome [5]

NC[C@H](O)c1ccc(O)c(O)c1
inactive: outcome [1] | outcome [7] | max response [8] -7.71% | outcome [4] | outcome [5]

CCN(CC)CCCC(C)Nc1ccnc2cc(Cl)ccc12 (stereo not drawn)
inactive: outcome [1] | outcome [2] | Potency [6] | outcome [3] | outcome [4] | outcome [5]

CCCC(CCC)C(=O)O
inactive: outcome [1] | outcome [2] | outcome [7] | outcome [9] | max response [8] -3.17% and -14.3% and -4.27%

O=NN(CCCl)C(=O)NCCCl
inactive: outcome [2] | Potency [6] | outcome [3] | outcome [7] | max response [8] -0.208% | outcome [4] | outcome [5]

Cn1cnc([N+](=O)[O-])c1Sc1ncnc2nc[nH]c12
inactive: outcome [2] | Potency [6] | outcome [3] | outcome [7] | outcome [9] | outcome [4] | outcome [5]

O=C1CCc2cc(OCCCCc3nnnn3C3CCCCC3)ccc2N1
inactive: outcome [1] | outcome [2] | Potency [6] | outcome [3] | outcome [4] | outcome [5]

CCOC(=O)C1=C[C@]2(CC)CCCN3CCc4c(n1c1ccccc41)[C@@H]32
inactive: outcome [1] | outcome [2] | Potency [6] | outcome [3] | outcome [4] | outcome [5]

NS(=O)(=O)c1cc2c(cc1Cl)NC=NS2(=O)=O
inactive: outcome [2] | Potency [6] | outcome [3] | outcome [7] | outcome [9] | max response [8] -14.4% | outcome [4] | outcome [5]

CN1CCN(CCCN2c3ccccc3Sc3ccc(C(F)(F)F)cc32)CC1
inactive: outcome [1] | outcome [2] | Potency [6] | outcome [3] | outcome [4] | outcome [5]
